{"source": "PubChem BioAssay (Tox21)", "note": "Values without a mark were called inactive. The call rests on the fitted dose curve; in most records, active means well fitted activation curve with a large enough effect in the repeat runs; inconclusive means weak or mixed curves; inactive means flat fitted curve, though single readings scatter. On the % scale 0 is the no-effect control and ±100 the full control effect."}
{"assay": "A CellTox Green Cytotoxicity Assay to monitor cytotoxicity in HepG2 cells - 0 hour (AID 1224882); further: nearly all actives have a fitted effect of over 35% in size", "conditions": "CellTox Green fluorescence; series mostly up to 76.8 µM; cytotoxicity: at the top concentration", "from_the_text": "National Center for Advancing Translational Sciences [NCATS]\nNIH Chemical Genomics Center [NCGC]\nU.S. Environmental Protection Agency [EPA]\nNational Institutes of Environmental Health Sciences [NIEHS]\nNational Toxicology Program [NTP]\nCell-based models are critical for drug discovery. Determining the natural cytotoxic effects resulting from test compounds is an essential research activity. A CellTox Green Cytotoxicity Assay to monitor cytotoxicity in real time of continues cell culture during 40 hours of the compound treatment was used to screen Tox21 10K library compounds in HepG2 cells. CellTox Green Cytotoxicity Assay is a nonlytic, homogeneous, biofluorescent method to measure cytotoxicity in cell culture after experimental manipulation. The assay system uses a proprietary asymmetric cyanine dye that is excluded from viable cells but preferentially stains the dead cell's DNA. […] Viable cells produce no appreciable increases in fluorescence. Therefore, the fluorescence signal produced by the binding interaction with dead cell DNA is proportional to cytotoxicity.\nThe mixture of HepG2 cell suspension and reagents were dispensed at 600cells/6 ul/well in 1536-well tissue culture treated black solid bottom plates using a Multidrop dispenser. After the assay plates were incubated at a 37 C/5% CO2 incubator for 5 hours, 23 nL of compounds dissolved in DMSO, positive and negative controls was transferred to the assay plate by a pintool work station. The plates were incubated at 37 C for 40 hours. The fluorescence intensity were measured at 0h, 8h, 16h, 24h, 32h and 40h time points using ViewLux plate reader during compound treatment."}
{"smiles": "CCCCCCCC/C=C\\CCCCCCCC(=O)OC[C@@H](O)[C@H]1OC[C@H](O)[C@H]1O", "cytotoxicity": "0.0383%"}
{"smiles": "Cc1cccc(NC(=S)N(C)C)c1", "cytotoxicity": "-3.31%"}
{"smiles": "CCN(CCO)c1cccc(C)c1", "cytotoxicity": "-7%"}
{"smiles": "O=C(O)c1ccccc1C(=O)Nc1ccc(S(=O)(=O)Nc2nccs2)cc1", "cytotoxicity": "0.0579% [at 35.3 µM]"}
{"smiles": "Nc1ccc(/C=C/c2ccc(N)cc2S(=O)(=O)O)c(S(=O)(=O)O)c1", "cytotoxicity": "1.07% [at 0.29 µM]"}
{"smiles": "CN(C1CCCCC1)S(=O)(=O)c1ccccc1N", "cytotoxicity": "-7.63%"}
{"smiles": "Nc1ccnc(=O)[nH]1", "cytotoxicity": "-4.2%"}
{"smiles": "O=S(=O)(O)SSS(=O)(=O)O", "cytotoxicity": "1.09%"}
{"smiles": "CCCCCC(=O)OCC", "cytotoxicity": "1.56%"}
{"smiles": "CCCOC(=O)CCCCC(=O)OCCC", "cytotoxicity": "-4.38%"}
{"smiles": "O=c1cc(O)c(Cl)c[nH]1", "cytotoxicity": "1.33% [at 35.3 µM]"}
{"smiles": "O=C(O)c1ccccc1C(=O)OCc1ccccc1", "cytotoxicity": "-5.03%"}
{"smiles": "Cc1cccc(C(=O)O)c1[N+](=O)[O-]", "cytotoxicity": "1.78%"}
{"smiles": "C=C[C@@H](C)CCC=C(C)C", "cytotoxicity": "-1.83%"}
{"smiles": "Cc1ccccc1OCC1CO1", "note": "(stereo not given)", "cytotoxicity": "0.998%"}
{"smiles": "CC(C)C(=O)Nc1cccc(C(F)(F)F)c1", "cytotoxicity": "-1.06% [at 35.3 µM]"}
{"smiles": "FC(F)(F)c1ccc(Cl)cc1Cl", "cytotoxicity": "1.17%"}
{"smiles": "CCOC(=O)CCCCCCCCC(=O)OCC", "cytotoxicity": "6.2%"}
{"smiles": "CNCc1ccccc1", "cytotoxicity": "-3.56% [at 35.3 µM]"}
{"smiles": "CNC(=O)NC", "cytotoxicity": "3.35%"}
{"smiles": "Cc1ncc([N+](=O)[O-])n1CC(O)CCl", "note": "(stereo not given)", "cytotoxicity": "5.35% [at 35.3 µM]"}
{"smiles": "CC(=O)OCC(=O)[C@@]1(O)[C@H](OC(C)=O)C[C@H]2[C@@H]3CCC4=CC(=O)C=C[C@]4(C)[C@@]3(F)[C@@H](O)C[C@@]21C", "cytotoxicity": "2.21% [at 35.3 µM]"}
{"smiles": "CCOC(=O)CCc1ccccc1", "cytotoxicity": "8.16%"}
{"smiles": "O=c1[nH]c(=O)c2[nH]c(=O)[nH]c2[nH]1", "cytotoxicity": "-5.08% [at 6.97 µM]"}
{"smiles": "CC(=O)OCCCc1ccccc1", "cytotoxicity": "1.38%"}
{"smiles": "C[C@H](CCC(=O)NCC(=O)O)[C@H]1CC[C@H]2[C@@H]3[C@H](O)C[C@@H]4C[C@H](O)CC[C@]4(C)[C@H]3C[C@H](O)[C@]12C", "cytotoxicity": "-1.65%"}
{"smiles": "O=C1OC(=O)c2cc(Oc3ccc4c(c3)C(=O)OC4=O)ccc21", "cytotoxicity": "-0.518%"}
{"smiles": "NCCc1ccn[nH]1", "cytotoxicity": "-1.95% [at 35.3 µM]"}
{"smiles": "CO/N=C(/C(=O)N[C@@H]1C(=O)N2C(C(=O)O)=C(Cn3nnc(C)n3)CS[C@H]12)c1csc(N)n1", "cytotoxicity": "-4.49% [at 35.3 µM]"}
{"smiles": "C[N+](C)(C)CC(O)CCl", "note": "(stereo not given)", "cytotoxicity": "-14.3%"}
{"smiles": "C1=CCC(c2ccccc2)CC1", "note": "(stereo not given)", "cytotoxicity": "-2.53%"}
{"smiles": "CCc1nccnc1C", "cytotoxicity": "-0.293%"}
{"smiles": "C=CCOc1c(Br)cc(C(C)(C)c2cc(Br)c(OCC=C)c(Br)c2)cc1Br", "cytotoxicity": "-5.25% [at 35.3 µM]"}
{"smiles": "CC(C)(C)c1ccc(C=O)cc1", "cytotoxicity": "4.62%"}
{"smiles": "CC(C)COC(=O)COc1ccc(Cl)cc1Cl", "cytotoxicity": "6.4%"}
{"smiles": "CN[C@@H]1[C@H](O)[C@H](NC)[C@H]2O[C@@]3(O)C(=O)C[C@@H](C)O[C@H]3O[C@@H]2[C@H]1O", "cytotoxicity": "0.323% [at 35.3 µM]"}
{"smiles": "C[CH2][Ge]([Cl])([CH2]C)[CH2]C", "cytotoxicity": "1.89%"}
{"smiles": "C=CCOC(=O)c1ccc(C(=O)OCC=C)c(C(=O)OCC=C)c1", "cytotoxicity": "0.83%"}
{"smiles": "COCC(=O)Nc1c(I)c(C(=O)NCC(O)CO)c(I)c(C(=O)N(C)CC(O)CO)c1I", "note": "(stereo not given)", "cytotoxicity": "7.81% [at 35.3 µM]"}
{"smiles": "CC1CCC(C(C)(C)S)C(=O)C1", "note": "(stereo not given)", "cytotoxicity": "-0.344%"}
